Assays:
Experiment in all cases: PBM binding z-score (relative to random genomic background probes); higher = stronger binding; sequences stand for … in GC…GCGATTGACAGCGTAGAATGAAGG
[1] = test system: FXR:RXRa (NR concentration 270 nM, RXRa partner concentration 90 nM)
Summary of the method: (§1)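 Binding z-scores take random background probes as their reference. They come from custom Agilent 4×180K protein-binding microarrays incubated 1 h with ligand-free nuclear receptor dimers, with antibodies against each partner (one per run) detecting binding. Scanned fluorescence was regression-normalized.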

[2] = test system: LXRa:RXRa (NR concentration 270 nM, RXRa partner concentration 90 nM)
Summary of the method: as §1

[3] = test system: LXRa homodimer (NR concentration 270 nM)
Summary of the method: as §1

[4] = test system: LXRb:RXRa (NR concentration 270 nM, RXRa partner concentration 90 nM)
Summary of the method: as §1

[5] = test system: LXRb homodimer (NR concentration 270 nM)
Summary of the method: as §1

[6] = test system: PPARa:RXRa (NR concentration 270 nM, RXRa partner concentration 90 nM)
Summary of the method: as §1

[7] = test system: PPARg:RXRa (NR concentration 180 nM, RXRa partner concentration 90 nM)
Summary of the method: as §1

[8] = test system: PPARg:RXRa 270nM:90nM, anti-RXR (NR concentration 270 nM, RXRa partner concentration 90 nM)
Summary of the method: as §1

[9] = test system: PPARg:RXRa 30nM:10nM, anti-RXR (NR concentration 30 nM, RXRa partner concentration 10 nM)
Summary of the method: as §1

[10] = test system: PPARg:RXRa 90nM:30nM, anti-RXR (NR concentration 90 nM, RXRa partner concentration 30 nM)
Summary of the method: as §1

Sequence	PBM binding z-score [1]	PBM binding z-score [2]	PBM binding z-score [3]	PBM binding z-score [4]	PBM binding z-score [5]	PBM binding z-score [6]	PBM binding z-score [7]	PBM binding z-score [8]	PBM binding z-score [9]	PBM binding z-score [10]
CCGACTGGGGCATAAGGTAACCATAAGCCAGCCC	0.215	0.187	-0.284	-0.112	-1.47	1.08	2.79	3.22	1.32	3.24
CGGACTGGGGCAGAAAGGTTACCATACCATCCGG	0.574	0.739	-0.05	1.25	-0.31	2.7	2.62	3.46	1.89	2.62
TGAATGAGGTTAAAGACCAGGGAACGTGGCGTCG	2.78	2.16	-0.15	1.26	0.1	3.51	3.08	4.46	2.42	4.02
TCATATAGGTAAGACAGGTGAAAGTCGGCATCTA	1.17	1.21	0.129	0.604	0.0128	1.49	0.925	2.42	4.15	3.3
ACTATTAGTTGACACGAGGGCAACCGATAGGTTG	1.1	1.04	0.219	0.64	0.129	1.21	1.06	0.472	0.354	0.356
TAGCCTAGGTCATTCAGGGACCAGTATAGAAAGC	4.75	3.39	0.547	2.25	0.504	3.62	2.01	2.24	0.478	1.37
TAGCCTAGGTCATTGAGCCAGTATAGTACGCATC	4.4	3.31	0.78	2.32	0.252	3.48	1.95	1.97	0.417	1.11
ATTCAAAGTTCAGGACGAGGTAACGTAAAGCACG	4.14	4.12	1.92	2.22	1.06	3.21	2.19	2.41	1.01	1.54
AGCTCTAGGTAAGACTCAGTTCAGTGAAGAACGC	-0.104	0.132	0.197	-0.188	-0.399	-0.0359	-0.139	0.0762	0.0391	-0.261
TCTATTAGTTGCAGGGCAACCGACGAGTCCGTTT	0.562	0.804	0.147	0.702	0.559	0.736	-0.219	1.62	3.41	2.38
TAGCCGAGGTCATGGGCCAGTATACCACGCGAAC	7.63	5.96	0.925	4.99	0.79	6.28	7.45	7.21	3.43	5.67
AGAATGAGGTTATTAAGATCGGGGAATTGCGGTC	1.39	1.31	0.0422	1.14	0.139	2.39	0.982	1.43	0.253	0.888
CTACCAAGGTGAACAAGGACGTTGATTACTATTC	0.78	0.235	0.0356	0.647	-0.411	0.963	0.812	0.636	0.194	0.209
CCGGCTGGGGCAAAGGTTACCATACTCAGTACGA	1.59	1.59	-0.197	2.03	-1.05	4.48	8.25	7.31	6.14	7.57
TCTTGTAGATCAATAGAGTTTAAGAAAGTGCGCT	0.426	0.959	0.0611	0.0999	-0.184	0.514	-0.0887	1	2.5	1.99
TCTTGTAGATCAAAGGTTAAGTAAGCCGAAGCCT	2.04	2.34	0.244	2.28	0.0721	4.84	8.98	8.32	7.35	8.69
TTACCAAGGTGAGCTTAGGTCGTTGATCCAACTC	0.558	0.409	-0.684	0.122	-1.23	1.05	-0.0698	0.725	-0.0893	0.244
CAGCCTGGGTCAGGGCCAGTATAGGAGGAACGTT	0.78	0.261	-0.628	0.24	-1.02	2.03	0.871	0.727	-0.545	0.0759
TAGCCTACGTCATGGGCCAGTATACCACGCGAAC	-0.49	-0.556	-0.342	-0.379	-0.666	-0.649	0.599	-0.711	-0.624	-0.961
ACAGACAGGTGAGTGACGGTAACTCAGCTGGACG	-0.187	-0.0958	-0.572	-0.393	-0.746	-0.129	0.633	0.0382	-0.358	-0.388
TCGAGTAGGTTACCAATGGGGCGTTCAGCTTTCT	-0.0945	0.41	-0.684	0.47	-0.564	1.09	-0.0878	1.06	0.919	1.03
ATCTCTCGGTAAAGTTCAGTGAAAGATCGATAGA	1.03	1.46	1.39	1.3	1.34	1.6	1.08	2.68	1.12	2.32
TAGCCTAGGTCAGATCGGGCCGGTATACGCTATA	1.49	0.768	-0.645	0.506	-0.232	1.27	0.615	0.655	-0.199	0.0642
TCGTATAGGTAATACAGGTGAAAGTCGGCATCTA	0.718	1.21	0.63	0.967	-0.231	1.75	0.665	1.96	2.76	2.39
CCGAGTAGGTTATGGGGCATCCAGGCAACGGTGA	0.103	0.375	-0.312	0.332	-0.509	2.36	3.95	4.52	1.97	4.17

Sequence	PBM binding z-score [1]	PBM binding z-score [2]	PBM binding z-score [3]	PBM binding z-score [4]	PBM binding z-score [5]	PBM binding z-score [6]	PBM binding z-score [7]	PBM binding z-score [8]	PBM binding z-score [9]	PBM binding z-score [10]
TTACCAAGGTGAGCTGAGGTCGTCGATCCAACTC	1.73	0.879	-0.506	0.696	-1.82	1.82	0.26	1.06	-0.186	0.372
CGAACTAGGTCAAGGGCAGTGAATCTCCGCACGC	3.56	2.14	-0.0571	1.21	-0.428	4.64	8.03	6.75	4.74	6.89
ATCGAAAGGTCGAATGTGAGTATACCCACCCGAA	4.89	4.01	0.69	3.19	1.37	4.5	2.9	3.02	1.25	1.97
CGTAGCAGGCCAATCTGGGTCACTCAAGGCTTGA	0.309	0.88	-0.711	0.262	-0.737	2.6	2.21	2.03	-0.188	1.08
AGAACGAGGGCAATGAGTTGATACCACGGGTGGC	0.296	0.211	-0.493	-0.174	-0.279	1.36	1.5	0.94	-0.0193	0.369
GATACAGGGTCTGCTAGAGGCCAGAGTATGGAAA	-0.351	-0.359	-0.605	-0.772	-0.649	-0.759	0.108	-0.444	-0.281	-0.382
CGTCAAAGTTCAACTAAAGTAACGTAAAGCACGC	6.66	6.26	3.94	4.14	2.66	4.93	5	5.38	2.2	4.09
TCAGACAGGTGAAGGTAACTAAGGTACGCAGTCG	1.03	2.57	-0.132	1.44	-0.0558	1.51	0.892	2.34	3.8	3.21
CCTACTGGGCGATCAGGTCATTGATATCAACGTT	0.953	0.548	0.541	0.798	-0.539	1.44	0.524	1.26	0.0672	0.741
CCTGACAGGTGAGAAGGTAACTCAGCCTCGATTA	-0.00915	0.102	-0.219	-0.0265	-0.779	0.763	0.404	0.701	-0.205	0.257
CCGACTGGGGCATAGGTTACCATACTCAGTACGA	-0.122	-0.0807	-0.232	0.581	-1.1	3.58	8.18	7.34	6.9	7.37
GCTTGTAGATCAAGATTAAGAAAGACTAAGCTAA	-0.857	-0.792	-0.561	-0.525	-0.737	-0.32	0.226	-0.333	-0.252	-0.334
TCTTGTAGATTAGCAGGTTAAGAAAGCTGGCCAA	0.383	0.641	0.135	0.57	-0.424	0.897	-0.494	1.4	2.55	2.07
CGAACTACGTCATTGACAGGACAGTGAATAGTAA	-0.386	-0.38	-0.195	-0.327	-0.182	-0.47	0.307	-0.251	-0.294	-0.164
TCAGACAGGTGCAGGTAACTCAGGTACGCAGTCG	0.317	0.617	-0.304	0.192	-0.936	0.506	0.493	1.31	2.88	2.35
ACTAGCAGTCCAAGGGTCACTCAAGATTAGTCCG	2.25	2.99	0.313	2.87	-0.249	3.41	3.5	4.58	2.19	4.18
CAACCAAGGTGAACAAGGTCGTTGATTACTATTC	1.58	1.48	0.275	2.09	-0.212	2.67	1.33	1.41	0.118	0.789
TCATGTAGATCAACAGGAGGTTAAGAAAGATCGA	0.191	1.12	0.0437	0.814	-0.691	1.38	0.396	1.35	2.65	1.97
TATACAGGGTCAAAGGCAAGAGTACGAATGTCGA	6.51	6.12	2.15	4.62	2.67	5.97	7.76	6.96	4.69	6.75
ATCGAAAGGTCGAGGTTAGTATAGAGAAAGGGAA	3.77	3.57	0.422	2.93	0.526	4.48	3.03	3.6	1.65	2.68
CGTCCAAGGTCAATGCCAGGTCAGTGAAAGCATT	7.1	5.52	3.08	4.42	1.04	5.11	4.05	4.59	1.16	3.45
CCTTACGGGTGACTCCAGGTTATAGCATCGGAGT	0.642	5.37	0.839	1.76	-0.486	1.35	0.581	0.491	-0.12	0.123
CGAACTAGGTCATCGACAGGACAGTGAATAGTAA	3.83	2.6	0.8	2.02	-0.0443	4.87	8.03	6.6	3.86	5.7
CAGACTGGGGCAGAAAGGTTACCATACCATCCGG	1.11	1.5	-0.0304	1.4	0.122	2.53	2.23	3.3	1.29	2.79

From the supplement of paper PMC6555819
